About 83,000 compounds went through this panel and 20% of them were active in at least one assay; those are over-represented in the sample as a whole.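 96-well plates, one dose, 48 hours. Percent growth reported; active if below 10.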 Calls of active or inactive are those of the source.
Tests used:
Assay in all cases: NCI-60 one-dose screen, 48 h (100 = growth as untreated, 0 = no growth, -100 = all killed)
Settings in all cases: 10 µM unless noted
[1] = test system: RPMI-8226 leukemia
[2] = test system: OVCAR-8 ovarian
[3] = test system: OVCAR-5 ovarian
[4] = test system: OVCAR-4 ovarian
[5] = test system: SK-OV-3 ovarian
[6] = test system: IGROV1 ovarian
[7] = test system: OVCAR-3 ovarian
[8] = test system: HS 578T breast
[9] = test system: NCI/ADR-RES ovarian
[10] = test system: T-47D breast
[11] = test system: BT-549 breast
[12] = test system: MDA-MB-435 melanoma
[13] = test system: SW-620 colon
[14] = test system: MCF7 breast
[15] = test system: HCT-116 colon
[16] = test system: HCC-2998 colon
[17] = test system: KM12 colon

Measured: growth

CCOc1ccc(C2N(c3cc(OC)c(OC)c(OC)c3)C(=O)C2(F)F)cc1 (centres undefined)
inactive: [1] 14.6% | [2] 43.2% | [3] 66.5% | [4] 49.6% | [5] 71.9% | [6] 37.8% | [8] 37.4% | [9] 28.9% | [10] 70% | [11] 44.2% | [12] 16.8% | [13] 25.5% | [14] 17.2% | [16] 81.7% | [17] 28%
active: [7] 7.25% | [15] 8.92%

Cc1ccc(C2=N[C@H]3CCC[C@@H]3N(c3ccccc3)C(C(Cl)Cl)=N2)cc1
inactive: [1] 111% | [2] 113% | [3] 91.3% | [4] 96.9% | [5] 111% | [6] 98.7% | [7] 103% | [8] 100% | [9] 97.9% | [10] 106% | [11] 106% | [12] 103% | [13] 107% | [14] 87% | [15] 97.7% | [16] 110% | [17] 100%

COc1ccc(/C=C/C(=O)/C=C(/C=C/c2ccc(OC)c(OC)c2)OB(F)F)cc1OC
active: [1] -20.9% | [2] 5.06% | [7] -8.63% | [12] 8.23% | [13] -21.8% | [15] -45.6%
inactive: [3] 65.2% | [4] 44.8% | [5] 81.9% | [6] 49.6% | [8] 50.2% | [9] 30.1% | [10] 35.5% | [11] 44.3% | [14] 20.1% | [16] 102% | [17] 36.1%

C/C(=N\NC(=O)c1ccncc1)c1ccc(N)cc1
inactive: [1] 97.5% | [2] 101% | [3] 107% | [4] 94.4% | [5] 101% | [6] 97.4% | [7] 105% | [8] 96.8% | [9] 111% | [10] 83.8% | [11] 93.2% | [12] 102% | [13] 101% | [14] 95.9% | [15] 99.6% | [16] 106% | [17] 106%

O=C(O)c1cn(C2CC2)c2cc(N3CCN(C(=O)CSc4nnc(-c5ccc(Cl)cc5)n4-c4ccccc4)CC3)c(F)cc2c1=O
inactive: [1] 102% | [2] 102% | [3] 121% | [4] 110% | [5] 79.8% | [6] 107% | [7] 110% | [8] 101% | [9] 104% | [10] 77.9% | [11] 99.1% | [12] 102% | [13] 109% | [14] 110% | [15] 103% | [16] 102% | [17] 103%

C=C(C)[C@@H]1CC[C@]2(C(=O)OCCOCCOCC[P+](c3ccccc3)(c3ccccc3)c3ccccc3)CC[C@]3(C)[C@H](CC[C@@H]4[C@@]5(C)CC[C@H](OC(C)=O)C(C)(C)[C@@H]5CC[C@]43C)[C@@H]12
active: [1] -63.9% | [2] -78.2% | [3] -86.2% | [4] -82.1% | [5] -94.5% | [6] -83.9% | [7] -95.8% | [8] -48.3% | [9] 4.3% | [10] -76.7% | [11] -89.8% | [12] -91.3% | [13] -77.9% | [14] -76% | [15] -92.2% | [16] -88.4% | [17] -89.8%

C=C(C)[C@@H]1CC[C@]2(C(=O)OCCOCCOCC[P+](c3ccccc3)(c3ccccc3)c3ccccc3)CC[C@]3(C)[C@H](CC[C@@H]4[C@@]5(C)CC[C@H](OC(=O)C(Cl)Cl)C(C)(C)[C@@H]5CC[C@]43C)[C@@H]12
inactive: [3] 39.3% | [8] 21.3% | [9] 50.2% | [16] 12.1%
active: [1] -39.3% | [2] 5.47% | [4] -0.899% | [5] -8.97% | [6] 6.43% | [7] -43.9% | [10] -21.2% | [11] -89.4% | [12] -62.5% | [13] 5.87% | [14] 1.7% | [15] -84.1% | [17] -55.7%

COc1ccc(C(=O)c2cc(OC)c(OC)c(OC)c2)cc1OC(=O)CCl
active: [2] 7.08% | [7] 0.464% | [12] -13.2% | [17] 7.22%
inactive: [1] 29.7% | [3] 73.7% | [4] 54.5% | [5] 17.7% | [6] 25.7% | [8] 48.9% | [9] 10.2% | [10] 74.7% | [11] 16.2% | [13] 29.9% | [14] 15.9% | [15] 10.7% | [16] 26.3%

O=S(=O)(Nc1nccs1)c1ccc(Nc2nc(-c3ccncc3)cs2)cc1
inactive: [1] 99.3% | [2] 121% | [3] 117% | [4] 115% | [5] 108% | [6] 84.1% | [7] 118% | [8] 96.8% | [9] 122% | [10] 105% | [11] 125% | [12] 112% | [13] 98.1% | [14] 94.3% | [15] 93.8% | [16] 120% | [17] 105%

C[C@H]1[C@H](C)CC[C@]2(C(=O)OCCOCCOCC[P+](c3ccccc3)(c3ccccc3)c3ccccc3)CC[C@]3(C)C(=CC[C@@H]4[C@@]5(C)CC[C@H](OC(=O)C(Cl)Cl)C(C)(C)[C@@H]5CC[C@]43C)[C@H]12
inactive: [2] 11% | [3] 37.3% | [6] 15.1% | [7] 16.1% | [8] 38.4% | [9] 69% | [10] 21.8% | [13] 12.5% | [16] 19.1%
active: [1] 0.348% | [4] 6.72% | [5] -0.459% | [11] -66.3% | [12] -24.1% | [14] 2.81% | [15] -36.3% | [17] 7.09%

COc1cc(C2=N/C(=C\c3cc4ccccc4nc3Oc3ccccc3)C(=O)N2C(=N)N)cc(OC)c1OC
inactive: [1] 86.1% | [2] 33.2% | [3] 80.7% | [4] 24.3% | [5] 44.2% | [6] 82.1% | [7] 76.7% | [8] 33.7% | [9] 52.6% | [10] 49% | [11] 32.7% | [12] 95.2% | [13] 87.8% | [14] 75.5% | [15] 52.8% | [16] 75.2% | [17] 79.6%

CC(=O)c1c(OCC#N)ccc2c(C)cc(=O)oc12
inactive: [1] 80% | [2] 124% | [3] 114% | [4] 107% | [5] 110% | [6] 116% | [7] 120% | [8] 106% | [9] 118% | [10] 97.9% | [11] 118% | [12] 107% | [13] 96.8% | [14] 99.2% | [15] 101% | [16] 109% | [17] 107%

COc1ccc2c(c1)Oc1nc(N)c(C#N)c(N)c1C2Sc1ccc(SC)cc1 (centres undefined)
inactive: [2] 21.2% | [3] 112% | [4] 37.2% | [5] 94.4% | [8] 67.7% | [9] 62.9% | [11] 38.9% | [12] 24.2% | [15] 10.2% | [16] 58.9% | [17] 53.3%
active: [1] 2.48% | [6] 0.493% | [7] -63.3% | [10] -7.13% | [13] -8.99% | [14] -20.7%

CC(=O)Oc1ccc(O)cc1
inactive: [1] 69.5% | [2] 90% | [3] 115% | [4] 105% | [5] 110% | [6] 107% | [7] 111% | [8] 105% | [9] 91.6% | [10] 118% | [11] 92.7% | [12] 106% | [13] 115% | [14] 88% | [15] 95.3% | [16] 123% | [17] 103%

C#CC[C@@H]1C[C@]2(C)[C@H]3CC[C@@H]4[C@H]5[C@H](C(=C)C)CC[C@]5(C(=O)O)CC[C@@]4(C)[C@]3(C)CC[C@H]2C(C)(C)[C@H]1O
active: [4] -18.7% | [7] -33.5% | [15] 9.2%
inactive: [1] 24.1% | [2] 45.8% | [3] 95.7% | [5] 74.3% | [6] 60.2% | [8] 33.4% | [9] 44% | [10] 51.1% | [11] 29% | [12] 68.5% | [13] 33.1% | [14] 34.7% | [16] 64.7% | [17] 24.8%

COc1ccc([C@H]2[C@@H](F)C(=O)N2c2cc(OC)c(OC)c(OC)c2)cc1F
inactive: [1] 15.3% | [2] 13.7% | [3] 43.6% | [4] 54.9% | [5] 33.4% | [6] 31.9% | [8] 25.5% | [10] 74.9% | [11] 15.3% | [13] 28.7% | [14] 12.8% | [16] 32.9% | [17] 10.7%
active: [7] -4.18% | [9] 8.4% | [12] 0.354% | [15] 5.59%

COCCOC(=O)COc1ccc(OC)cc1
inactive: [1] 97.3% | [2] 101% | [3] 104% | [4] 94.2% | [5] 112% | [6] 101% | [7] 95.4% | [8] 101% | [9] 104% | [10] 120% | [11] 103% | [12] 89.8% | [13] 93.5% | [14] 97.3% | [15] 106% | [16] 111% | [17] 100%
